# Experimental data: PubChem BioAssay (NCATS)
# A number with no mark means an inactive call. Records with an inconclusive call do not appear. Active and inactive are the calls of the source. Unless noted, the call rests on the fitted dose curve; in most records, active means well fitted curve in the direction sought with a large enough effect; inconclusive means small, poorly fitted or top-dose-only effect, or another doubt; inactive means no such curve, though single readings can be large; an effect the other way counts as inactive or inconclusive.
# Legend:
# [1] = Cell Viability - LYMP2-011 (AID 969); further: potency means the concentration at half of the fitted maximal effect; nearly all actives have a fitted effect of over 60% in size
# Summary of the method: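 Acute toxicity is scored as a concentration-dependent drop in intracellular ATP of a human lymphoblastoid line after 24 hr treatment. Values are AC50s modeled with the Hill equation.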
# [2] = Cell Viability - LYMP2-013 (AID 970); further: potency means the concentration at half of the fitted maximal effect; nearly all actives have a fitted effect of over 55% in size
# Summary of the method: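 Acute toxicity was measured in human lymphoblastoid cells (2500/well) exposed to compound titrations for 24 hr, with ATP luminescence (CellTiter-Glo) as read-out and AC50 fitted by Hill equation.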
# [3] = Cell Viability - LYMP2-015 (AID 971); further: potency means the concentration at half of the fitted maximal effect; nearly all actives have a fitted effect of over 55% in size
# Summary of the method: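 Acute toxicity was scored as a concentration-dependent drop in intracellular ATP in lymphoblastoid cells after 24 hr compound exposure in complete medium. Detection used CellTiter-Glo luciferase luminescence.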
# [4] = Cell Viability - LYMP2-017 (AID 972); further: potency means the concentration at half of the fitted maximal effect; nearly all actives have a fitted effect of over 55% in size
# Summary of the method: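 Steps: plate 2500 lymphoblastoid cells per well; incubate 5 hr at 37 C; add compound across a concentration series and incubate 24 hr at 37 C; add CellTiter-Glo and read luminescence after 30 min at room temperature; fit Hill curves for AC50.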
# [5] = Cell Viability - LYMP2-019 (AID 973); further: potency means the concentration at half of the fitted maximal effect; nearly all actives have a fitted effect of over 55% in size
# Summary of the method: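 Cells plated at 2500/well and allowed 5 hr at 37 C before compound addition. After 24 hr incubation, CellTiter-Glo reagent was added, plates sat 30 min at room temperature, and luminescence was recorded.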
# [6] = Cell Viability - LYMP2-021 (AID 974)
# Summary of the method: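 Concentration-response cytotoxicity in a human lymphoblastoid line: 24 hr treatment at 37 C in complete culture medium, tetraoctylammonium bromide as positive control, luminescent ATP quantitation as viability measure.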
# [7] = Cell Viability - LYMP2-023 (AID 975)
# Summary of the method: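 Concentration-dependent drop in intracellular ATP measures acute cytotoxicity in a human lymphoblastoid line treated for 24 hours in complete culture medium. AC50 values are taken from Hill-equation fits of qHTS data.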
# [8] = Cell Viability - LYMP2-002 (AID 977);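 further: potency means the concentration at half of the fitted maximal effect; compound exposure lasted 24 h at 37 °C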
# Summary of the method: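 Human lymphoblastoid LYMP2-002 cells, 2500 per well, exposed to compounds for 24 h at 37 C in complete medium; viability read as intracellular ATP by CellTiter-Glo luminescence, AC50 from Hill fits.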
# [9] = Cell Viability - LYMP2-006 (AID 978); further: potency means the concentration at half of the fitted maximal effect; nearly all actives have a fitted effect of over 60% in size
# Summary of the method: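 qHTS, 1536-well; 2500 cells/well, 5 hr 37 C; cpd 24 hr 37 C; CellTiter-Glo 30 min RT; luminescence. Tetraoctylammonium bromide pos. ctrl. AC50 via Hill eqn.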
# [10] = Cell Viability - LYMP2-007 (AID 979);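 further: potency means the concentration at half of the fitted maximal effect; cells exposed to compound for 24 h before reading; nearly all actives have a fitted effect of over 60% in size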
# Summary of the method: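 Acute toxicity is scored as a concentration-dependent fall in intracellular ATP in human lymphoblastoid cells treated 24 hr at 37 C, measured by luciferase luminescence; Hill-equation modelling yields AC50.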
# [11] = Cell Viability - LYMP2-008 (AID 980); further: potency means the concentration at half of the fitted maximal effect; nearly all actives have a fitted effect of over 60% in size
# Summary of the method: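 Acute cytotoxicity is scored as concentration-dependent loss of cellular ATP in a human lymphoblastoid line after 24 hr treatment at 37 C. ATP is quantified by luciferase luminescence.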
# [12] = Cell Viability - LYMP2-010 (AID 981)
# Summary of the method: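 Acute toxicity is scored as a concentration-dependent loss of cellular ATP in human lymphoblastoid cells after 24 hr compound exposure in complete medium. Tetraoctylammonium bromide is the positive control.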
# [13] = Cell Viability - LYMP2-012 (AID 982)
# [14] = Cell Viability - LYMP2-014 (AID 983); further: potency means the concentration at half of the fitted maximal effect; nearly all actives have a fitted effect of over 50% in size
# Summary of the method: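 Decrease in intracellular ATP after 24 hr treatment at 37 C, measured by luciferase luminescence, indicated cytotoxicity. Concentration-response data were fitted with the standard Hill equation to give AC50.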
# [15] = Cell Viability - LYMP2-016 (AID 984)
# Summary of the method: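 qHTS, 1536-well: 2500 LYMP2-016 cells/well, 5 hr 37 C, compound added, 24 hr 37 C, CellTiter-Glo 30 min RT, luminescence. Tetraoctylammonium bromide positive control. AC50 via Hill fit.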
# [16] = Cell Viability - LYMP2-020 (AID 986)
# Summary of the method: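 Acute cytotoxicity in a human lymphoblastoid line is scored as a concentration-dependent fall in cellular ATP after 24 hr at 37 C in complete medium. The positive control is tetraoctylammonium bromide, and potency is given as Hill-fit AC50.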
# [17] = Cell Viability - LYMP2-022 (AID 987)
# Summary of the method: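 Acute toxicity in a human lymphoblastoid line is scored as decreased intracellular ATP after 24 hr compound treatment at 37 C. ATP is measured by CellTiter-Glo luminescence; curves are fitted with the Hill equation to give AC50.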
# [18] = Cell Viability - LYMP2-024 (AID 988)
# Summary of the method: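 Acute toxicity is measured as concentration-dependent loss of intracellular ATP in a human lymphoblastoid line treated 24 hours at 37 C. Luciferase luminescence quantifies ATP; AC50 values come from standard Hill-equation modelling.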
# [19] = Cell Viability - LYMP2-026 (AID 989); further: potency means the concentration at half of the fitted maximal effect; nearly all actives have a fitted effect of over 50% in size
# Summary of the method: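 Concentration-dependent loss of intracellular ATP in human lymphoblastoid cells after 24 hr at 37 C, quantified by luciferase luminescence. AC50 derived from standard Hill equation.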
# [20] = Cell Viability - LYMP1-002 - Assay at 24 hr (AID 993); further: potency means the concentration at half of the fitted maximal effect
# Summary of the method: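 qHTS, LYMP1-002 lymphoblastoid, 24 h cpd, 37 C, CellTiter-Glo ATP luminescence; AC50 via Hill eq.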
# [21] = Cell Viability - LYMP1-002 - Assay at 40 hr (AID 994)
# Summary of the method: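 Viability in the human lymphoblastoid line was measured as intracellular ATP via CellTiter-Glo after 40 hr compound exposure. Tetraoctylammonium bromide served as positive control.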
# [22] = target: Vitamin D3 receptor (Homo sapiens) (UniProt P11473); experiment: qHTS assay for small molecule antagonists of vitamin D receptor signaling (AID 588541; calls by dose curve;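 further: receptor activated by calcitriol during compound treatment; series mostly up to about 77 µM; on the % scale 0 is the no-effect control and ±100 the full control effect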)
# Vitamin D3 receptor (Homo sapiens), sequence (P11473 whole entry, looked up): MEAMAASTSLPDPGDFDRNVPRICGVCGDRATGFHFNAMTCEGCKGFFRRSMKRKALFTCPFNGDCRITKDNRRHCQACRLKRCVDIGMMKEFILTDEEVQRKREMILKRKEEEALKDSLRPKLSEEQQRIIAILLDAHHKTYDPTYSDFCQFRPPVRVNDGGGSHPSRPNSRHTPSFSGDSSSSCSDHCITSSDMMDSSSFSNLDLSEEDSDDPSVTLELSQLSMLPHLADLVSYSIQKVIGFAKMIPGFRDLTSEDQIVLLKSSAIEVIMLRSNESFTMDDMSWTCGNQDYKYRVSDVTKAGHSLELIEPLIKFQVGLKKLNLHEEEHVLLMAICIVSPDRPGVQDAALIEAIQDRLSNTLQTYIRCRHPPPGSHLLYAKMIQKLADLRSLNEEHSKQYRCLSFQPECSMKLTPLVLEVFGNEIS
# Summary of the method: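 VDR-UAS-bla HEK293T cells in 2% charcoal-stripped FBS were stimulated with 1-alpha,25-dihydroxyvitamin D3 (3 nM final) plus compound for 16 h at 37 C. The beta-lactamase CCF4 readout was normalized to 50 nM agonist and DMSO, and Hill fits gave IC50.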
# [23] = target: Voltage-gated inwardly rectifying potassium channel KCNH2 (Homo sapiens) (UniProt Q12809); experiment: qHTS Assay for Small Molecule Inhibitors of the Human hERG Channel Activity (AID 588834);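 further: potency means the concentration at half of the fitted maximal effect; lower thallium flux fluorescence means stronger hERG block; nearly all actives have a fitted effect of over 50% in size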
# Voltage-gated inwardly rectifying potassium channel KCNH2 (Homo sapiens), sequence (Q12809 whole entry, looked up): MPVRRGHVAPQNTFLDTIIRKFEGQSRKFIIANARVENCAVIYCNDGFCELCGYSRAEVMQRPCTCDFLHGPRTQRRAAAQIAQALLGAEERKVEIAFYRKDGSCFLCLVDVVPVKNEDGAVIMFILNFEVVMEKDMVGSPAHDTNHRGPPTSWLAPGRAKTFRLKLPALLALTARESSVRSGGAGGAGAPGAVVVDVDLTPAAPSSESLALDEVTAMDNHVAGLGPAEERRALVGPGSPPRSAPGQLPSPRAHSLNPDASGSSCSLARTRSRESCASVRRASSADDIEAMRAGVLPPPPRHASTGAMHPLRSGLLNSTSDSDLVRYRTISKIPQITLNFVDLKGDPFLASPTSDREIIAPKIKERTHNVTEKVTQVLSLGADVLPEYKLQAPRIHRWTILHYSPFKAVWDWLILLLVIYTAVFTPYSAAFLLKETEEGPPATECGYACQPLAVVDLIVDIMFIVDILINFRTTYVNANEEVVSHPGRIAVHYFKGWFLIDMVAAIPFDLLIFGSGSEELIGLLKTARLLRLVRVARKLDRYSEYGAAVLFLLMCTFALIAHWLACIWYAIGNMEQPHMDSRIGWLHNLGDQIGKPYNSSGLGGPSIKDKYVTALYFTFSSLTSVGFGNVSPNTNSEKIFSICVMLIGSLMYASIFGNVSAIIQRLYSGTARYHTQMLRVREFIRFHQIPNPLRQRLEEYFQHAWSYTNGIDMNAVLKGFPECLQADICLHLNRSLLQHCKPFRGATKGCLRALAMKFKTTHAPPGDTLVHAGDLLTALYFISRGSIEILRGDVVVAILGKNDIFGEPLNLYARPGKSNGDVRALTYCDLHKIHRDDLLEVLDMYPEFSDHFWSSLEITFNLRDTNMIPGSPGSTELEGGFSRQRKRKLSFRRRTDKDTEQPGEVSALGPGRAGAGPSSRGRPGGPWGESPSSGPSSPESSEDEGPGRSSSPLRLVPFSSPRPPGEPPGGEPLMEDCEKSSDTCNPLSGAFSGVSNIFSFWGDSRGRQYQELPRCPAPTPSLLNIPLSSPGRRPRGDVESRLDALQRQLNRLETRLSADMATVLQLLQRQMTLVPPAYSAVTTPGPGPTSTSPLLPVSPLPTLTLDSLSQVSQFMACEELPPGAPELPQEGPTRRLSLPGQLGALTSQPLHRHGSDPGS
# Summary of the method: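 Concentration-response qHTS measuring drop in thallium-sensitive dye signal. U2OS cells carrying BacMam hERG; compound exposure ~10 min, then stimulation buffer and 2 min read at 1 sec intervals.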
# [24] = qHTS assay for small molecule agonists of the antioxidant response element (ARE) signaling pathway (AID 651741; active means well fitted activation curve with a large enough effect in the signal ratio; the % refers to the signal ratio; further: potency means the concentration at half of the fitted maximal effect)
# Summary of the method: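 HepG2 ARE-bla cells plated at 2,000 cells/well and incubated 5 h at 37 C/5% CO2 received 23 nL compound in DMSO. After 16 h at 37 C, LiveBLAzer B/G FRET substrate was applied for 2 h at room temperature and fluorescence read.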
# [25] = target: Tumor necrosis factor (Homo sapiens) (UniProt P01375); experiment: qHTS assay to identify small molecules that stimulate Tumor Necrosis Factor-alpha (TNF-alpha) secretion (AID 651757; active means well fitted curve in the direction sought with a large enough effect in the signal ratio; the % refers to the signal ratio; further: 0% is about no effect)
# Tumor necrosis factor (Homo sapiens), sequence (P01375 whole entry, looked up): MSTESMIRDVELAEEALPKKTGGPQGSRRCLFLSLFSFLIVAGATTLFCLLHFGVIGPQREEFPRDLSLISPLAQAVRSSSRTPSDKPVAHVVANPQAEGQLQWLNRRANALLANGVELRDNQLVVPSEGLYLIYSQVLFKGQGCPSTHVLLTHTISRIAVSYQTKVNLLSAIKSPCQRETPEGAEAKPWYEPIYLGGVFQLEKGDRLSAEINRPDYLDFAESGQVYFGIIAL
# Summary of the method: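 Secreted TNF-alpha from compound-treated THP-1 cells (17 hrs, 37 C) was quantified with a homogeneous time-resolved fluorescence antibody assay.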
# [26] = qHTS assay for environmental chemicals that activate the Aryl hydrocarbon Receptor (AhR) signaling pathway (AID 651777); details: 1A2-DRE human hepatoma cells, luciferase, 24 h; activation: active compounds read high; further: % of control where 0% means no effect; nearly all actives have a fitted effect of over 15% in size
# Summary of the method: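 Luminescence read-out: One-Glo added for 30 min at RT after 24 hr compound treatment (37 C, 5% CO2) of human hepatoma cells expressing a DRE/CYP1A2 promoter–luciferase reporter; increased signal indicates AhR activation.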
# [27] = target: Peroxisome proliferator-activated receptor alpha (Homo sapiens) (UniProt Q07869); experiment: qHTS assay for small molecule agonists of the peroxisome proliferator-activated receptor alpha (PPARalpha) signaling pathway (AID 651778); details: PathHunter PPARalpha complementation, chemiluminescence, 6 h; max response: active compounds read high; further: % of control where 0% means no effect
# Peroxisome proliferator-activated receptor alpha (Homo sapiens), sequence (Q07869 whole entry, looked up, the tested form may be a part): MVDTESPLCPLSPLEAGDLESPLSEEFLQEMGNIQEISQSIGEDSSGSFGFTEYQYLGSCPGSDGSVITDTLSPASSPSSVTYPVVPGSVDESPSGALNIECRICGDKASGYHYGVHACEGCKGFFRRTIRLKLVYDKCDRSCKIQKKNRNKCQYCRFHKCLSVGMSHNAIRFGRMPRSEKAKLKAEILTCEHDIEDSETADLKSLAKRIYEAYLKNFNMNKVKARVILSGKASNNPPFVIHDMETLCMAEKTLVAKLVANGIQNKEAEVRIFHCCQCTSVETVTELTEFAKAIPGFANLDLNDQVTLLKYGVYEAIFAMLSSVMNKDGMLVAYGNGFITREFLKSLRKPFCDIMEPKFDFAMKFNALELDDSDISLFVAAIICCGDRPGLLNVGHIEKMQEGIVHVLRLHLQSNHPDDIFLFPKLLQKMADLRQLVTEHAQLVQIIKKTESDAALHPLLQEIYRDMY
# Summary of the method: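 Enzyme-fragment complementation assay in which ligand-bound PPARalpha translocates and forms an active enzyme that generates chemiluminescence. Cells were plated overnight, exposed to compound for 6 hr at 37 C, and then given detection reagent for 60 min at room temperature.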
# [28] = target: Nuclear receptor ROR-gamma (Homo sapiens) (UniProt P51449); experiment: qHTS assay for small molecule antagonists of the retinoid-related orphan receptor gamma (ROR-gamma) signaling pathway (AID 651802)
# Nuclear receptor ROR-gamma (Homo sapiens), sequence (P51449 whole entry, looked up): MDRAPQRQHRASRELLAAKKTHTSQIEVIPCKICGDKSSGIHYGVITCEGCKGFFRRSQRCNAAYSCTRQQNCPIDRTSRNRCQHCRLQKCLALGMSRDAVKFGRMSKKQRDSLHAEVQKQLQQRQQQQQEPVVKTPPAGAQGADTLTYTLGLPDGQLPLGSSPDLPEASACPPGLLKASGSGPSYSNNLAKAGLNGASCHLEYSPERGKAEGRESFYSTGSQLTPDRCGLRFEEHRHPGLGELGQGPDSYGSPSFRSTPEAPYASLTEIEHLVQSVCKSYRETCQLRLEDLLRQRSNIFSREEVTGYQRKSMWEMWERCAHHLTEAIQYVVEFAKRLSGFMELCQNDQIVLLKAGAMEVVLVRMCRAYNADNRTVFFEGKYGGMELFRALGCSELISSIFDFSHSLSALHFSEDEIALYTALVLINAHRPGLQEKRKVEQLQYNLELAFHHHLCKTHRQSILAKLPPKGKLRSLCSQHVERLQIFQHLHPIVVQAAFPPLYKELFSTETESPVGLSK
# Summary of the method: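 Antagonism is scored as a fall in luminescence from a RORE-luciferase reporter in CHO cells expressing ROR under a TET-inducible promoter, measured 16hr after doxycycline induction in the presence of compound.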
# [29] = qHTS assay for small molecule agonists of the antioxidant response element (ARE) signaling pathway measured by Nrf2-dependant transcriptional activity (AID 720636; active means well fitted curve in the direction sought with a large enough effect in the repeat runs; an effect the other way counts as inactive or inconclusive;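 further: HepG2 cells with an ARE-driven luciferase reporter; % of control where 0% means no effect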)
# Summary of the method: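 HepG2 ARE-luc reporter line, 1% dialyzed FBS; 6 hr attachment at 37 C, compound pinned in, 16 hr at 37 C/5% CO2; ONE-Glo, 30 min RT, luminescence read.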
# [30] = qHTS assay for small molecule antagonists of the retinoid-related orphan receptor gamma (ROR-gamma) signaling pathway - cell viability counter screen (AID 720652; active means well fitted curve in the direction sought with a large enough effect in the repeat runs; an effect the other way counts as inactive or inconclusive;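 further: potency means the concentration at half of the fitted maximal effect; compound exposure lasted 16 hr before ATP read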)
# Summary of the method: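 Cytotoxicity is quantified via intracellular ATP (CellTiter-Glo luminescence) in doxycycline-induced CHO ROR response element-luciferase reporter cells treated with compound for 16 hr at 37 C, 5% CO2.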
# [31] = qHTS assay for small molecule agonists of the antioxidant response element (ARE) signaling pathway measured by Nrf2-dependant transcriptional activity - cell viability counter screen (AID 720653; active means well fitted curve in the direction sought with a large enough effect in the repeat runs; an effect the other way counts as inactive or inconclusive; further: potency means the concentration at half of the fitted maximal effect); details: ARE-bla HepG2 viability, CellTiter-Glo ATP luminescence, 16 h; max response: active compounds read low
# Summary of the method: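 ARE-bla HepG2 cells treated with compounds for 16 h at 37C; this counter screen measures viability as intracellular ATP by CellTiter-Glo luminescence after 30 min at room temperature.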
# [32] = qHTS assay for cell viability of HEK293 cells (AID 743288); details: ATP luminescence (CellTiter-Glo), 18 h; max response: active compounds read low; further: potency means the concentration at half of the fitted maximal effect; nearly all actives have a fitted effect of over 50% in size
# Summary of the method: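 Environmental chemicals tested in qHTS format against parental HEK293 cells; 18 h treatment, 37 C; read-out ATP luminescence (CellTiter-Glo), 30 min RT development.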
# [33] = qHTS assay for cell viability of the p53RE-bla HCT-116 cell line (AID 743292)
# Summary of the method: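 Luminescent ATP quantitation (CellTiter-Glo) served as the viability read-out; reagent was added after 16 h compound exposure at 37 C and read after 30 min at room temperature. Cells: p53RE-bla HCT-116, 4,000 per well.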
smiles,measurement,setting,value
CCCCCCCC[N+](CCCCCCCC)(CCCCCCCC)CCCCCCCC,Potency,[1],6.31 µM (active)
same,Potency,[2],7.94 µM (active)
same,Potency,[3],7.94 µM (active)
same,Potency,[4],7.94 µM (active)
same,Potency,[5],7.94 µM (active)
same,Potency,[6],7.94 µM (active)
same,Potency,[7],7.94 µM (active)
same,Potency,[8],7.94 µM (active)
same,Potency,[9],5.01 µM (active)
same,Potency,[10],2.51 µM (active)
same,Potency,[11],3.98 µM (active)
same,Potency,[12],3.16 µM (active)
same,Potency,[13],3.98 µM (active)
same,Potency,[14],6.31 µM (active)
same,Potency,[15],5.01 µM (active)
same,Potency,[16],5.01 µM (active)
same,Potency,[17],3.16 µM (active)
same,Potency,[18],3.98 µM (active)
same,Potency,[19],7.94 µM (active)
same,Potency,[20],3.16 µM (active)
same,Potency,[21],3.98 µM (active)
same,Potency,[22],inactive
same,Potency,[23],0.355 µM (active)
same,Potency,[24],8.41 µM (active)
same,outcome,[25],inactive
same,activation,[26],-8.33%
same,max response,[27],6.05%
same,Potency,[28],1.5 µM (active)
same,Potency,[29],inactive
same,Potency,[30],9.44 µM (active)
same,Potency,[31],28.2 µM (active)
same,Potency,[32],28.2 µM (active)
same,Potency,[33],44.7 µM (active)
